Reference: ChEMBL document CHEMBL1961873, “Compounds: GSK PKIS; Assays: Nanosyn kinase panel” (2012)

How the values were obtained:
[1] = test system: Tyrosine-protein kinase ABL1 (Homo sapiens), P00519 [T315I]; conditions: at 1 µM
[2] = test system: Tyrosine-protein kinase ABL1 (Homo sapiens), P00519 [Y253F]; conditions: at 0.1 µM
[3] = test system: Tyrosine-protein kinase ABL1 (Homo sapiens), P00519 [Y253F]; conditions: at 1 µM
[4] = target: Tyrosine-protein kinase ABL1 (Homo sapiens) (UniProt P00519); conditions: at 0.1 µM
[5] = target: Tyrosine-protein kinase ABL1 (Homo sapiens) (UniProt P00519); conditions: at 1 µM
[6] = target: ALK tyrosine kinase receptor (Homo sapiens) (UniProt Q9UM73); conditions: at 0.1 µM
[7] = target: ALK tyrosine kinase receptor (Homo sapiens) (UniProt Q9UM73); conditions: at 1 µM
[8] = target: Tyrosine-protein kinase ABL2 (Homo sapiens) (UniProt P42684); conditions: at 0.1 µM
[9] = target: Tyrosine-protein kinase ABL2 (Homo sapiens) (UniProt P42684); conditions: at 1 µM
[10] = target: Tyrosine-protein kinase receptor UFO (Homo sapiens) (UniProt P30530); conditions: at 0.1 µM
[11] = target: Tyrosine-protein kinase receptor UFO (Homo sapiens) (UniProt P30530); conditions: at 1 µM
[12] = target: Tyrosine-protein kinase Blk (Homo sapiens) (UniProt P51451); conditions: at 0.1 µM
[13] = target: Tyrosine-protein kinase Blk (Homo sapiens) (UniProt P51451); conditions: at 1 µM
[14] = target: T1, Cytoplasmic tyrosine-protein kinase BMX (Homo sapiens) (UniProt P51813); conditions: at 0.1 µM
T1 sequence (whole entry): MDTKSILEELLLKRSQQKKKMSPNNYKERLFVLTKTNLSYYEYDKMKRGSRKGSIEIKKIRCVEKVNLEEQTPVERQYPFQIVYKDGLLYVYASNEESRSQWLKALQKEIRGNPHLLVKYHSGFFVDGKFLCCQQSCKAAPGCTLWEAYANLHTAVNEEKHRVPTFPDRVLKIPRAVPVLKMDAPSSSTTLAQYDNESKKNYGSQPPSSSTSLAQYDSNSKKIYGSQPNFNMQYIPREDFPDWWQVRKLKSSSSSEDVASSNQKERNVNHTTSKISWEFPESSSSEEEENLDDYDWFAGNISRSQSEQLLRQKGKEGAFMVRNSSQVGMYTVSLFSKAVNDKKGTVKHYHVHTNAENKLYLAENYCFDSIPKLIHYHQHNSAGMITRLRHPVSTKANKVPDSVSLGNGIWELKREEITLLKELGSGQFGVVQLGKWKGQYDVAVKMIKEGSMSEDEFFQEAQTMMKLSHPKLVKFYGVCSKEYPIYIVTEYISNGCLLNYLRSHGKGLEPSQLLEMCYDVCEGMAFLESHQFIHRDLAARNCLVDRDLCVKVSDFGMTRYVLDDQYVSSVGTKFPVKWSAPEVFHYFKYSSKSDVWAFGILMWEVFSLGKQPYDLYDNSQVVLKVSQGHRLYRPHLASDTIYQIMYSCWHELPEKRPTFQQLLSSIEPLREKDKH

[15] = target: T1, Cytoplasmic tyrosine-protein kinase BMX (Homo sapiens); conditions: at 1 µM
[16] = target: Protein-tyrosine kinase 6 (Homo sapiens) (UniProt Q13882); conditions: at 0.1 µM
[17] = target: Protein-tyrosine kinase 6 (Homo sapiens) (UniProt Q13882); conditions: at 1 µM
[18] = target: Tyrosine-protein kinase BTK (Homo sapiens) (UniProt Q06187); conditions: at 0.1 µM
[19] = target: Tyrosine-protein kinase BTK (Homo sapiens) (UniProt Q06187); conditions: at 1 µM
[20] = target: Tyrosine-protein kinase CSK (Homo sapiens) (UniProt P41240); conditions: at 0.1 µM;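 note: value given is the averaged percent inhibition of CSK kinase activity, from the GSK PKIS kinase inhibitor set screening panel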

Chain of Tyrosine-protein kinase receptor UFO (Homo sapiens) (P30530 whole entry): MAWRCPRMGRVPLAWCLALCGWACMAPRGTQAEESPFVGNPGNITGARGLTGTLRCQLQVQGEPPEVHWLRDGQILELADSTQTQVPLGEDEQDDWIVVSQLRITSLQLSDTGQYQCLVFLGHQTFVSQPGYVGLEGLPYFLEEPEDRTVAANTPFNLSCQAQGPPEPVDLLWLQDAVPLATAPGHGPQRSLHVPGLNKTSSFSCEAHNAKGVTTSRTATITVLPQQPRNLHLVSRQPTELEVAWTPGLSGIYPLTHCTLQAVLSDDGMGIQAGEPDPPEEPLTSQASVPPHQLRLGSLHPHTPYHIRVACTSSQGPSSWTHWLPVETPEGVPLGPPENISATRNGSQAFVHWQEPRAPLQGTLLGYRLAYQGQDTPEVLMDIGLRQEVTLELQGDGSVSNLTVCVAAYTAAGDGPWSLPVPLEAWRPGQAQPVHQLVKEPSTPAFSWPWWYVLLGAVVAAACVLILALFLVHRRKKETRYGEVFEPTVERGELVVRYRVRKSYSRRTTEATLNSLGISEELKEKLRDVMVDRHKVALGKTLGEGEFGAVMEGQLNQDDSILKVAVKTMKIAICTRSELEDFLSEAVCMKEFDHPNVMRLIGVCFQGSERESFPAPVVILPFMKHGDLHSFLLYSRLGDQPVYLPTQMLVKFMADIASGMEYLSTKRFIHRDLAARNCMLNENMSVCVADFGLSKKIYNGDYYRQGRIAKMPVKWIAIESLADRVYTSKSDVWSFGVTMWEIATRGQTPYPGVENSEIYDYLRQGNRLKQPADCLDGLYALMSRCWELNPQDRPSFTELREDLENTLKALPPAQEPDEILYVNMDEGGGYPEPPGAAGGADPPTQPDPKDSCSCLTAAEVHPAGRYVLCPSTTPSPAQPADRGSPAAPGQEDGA
Chain of Tyrosine-protein kinase BTK (Homo sapiens) (Q06187 whole entry): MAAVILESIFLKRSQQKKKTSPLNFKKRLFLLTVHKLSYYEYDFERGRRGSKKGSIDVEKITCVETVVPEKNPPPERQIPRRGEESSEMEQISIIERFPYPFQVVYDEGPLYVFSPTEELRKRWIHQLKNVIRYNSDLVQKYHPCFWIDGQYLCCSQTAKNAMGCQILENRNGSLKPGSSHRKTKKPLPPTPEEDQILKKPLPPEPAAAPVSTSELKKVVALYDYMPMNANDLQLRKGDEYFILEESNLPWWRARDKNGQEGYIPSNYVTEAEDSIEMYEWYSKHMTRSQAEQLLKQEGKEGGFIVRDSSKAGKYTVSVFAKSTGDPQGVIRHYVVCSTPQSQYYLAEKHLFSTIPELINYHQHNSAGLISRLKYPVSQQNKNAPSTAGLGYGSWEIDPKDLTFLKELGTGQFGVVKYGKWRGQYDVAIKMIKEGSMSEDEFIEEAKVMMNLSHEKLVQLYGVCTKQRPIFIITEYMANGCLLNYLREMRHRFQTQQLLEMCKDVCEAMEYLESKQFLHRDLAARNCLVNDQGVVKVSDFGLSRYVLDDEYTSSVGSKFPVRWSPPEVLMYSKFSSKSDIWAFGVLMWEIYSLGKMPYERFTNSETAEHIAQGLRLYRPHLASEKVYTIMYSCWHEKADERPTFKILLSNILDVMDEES
Chain of Protein-tyrosine kinase 6 (Homo sapiens) (Q13882 whole entry, looked up): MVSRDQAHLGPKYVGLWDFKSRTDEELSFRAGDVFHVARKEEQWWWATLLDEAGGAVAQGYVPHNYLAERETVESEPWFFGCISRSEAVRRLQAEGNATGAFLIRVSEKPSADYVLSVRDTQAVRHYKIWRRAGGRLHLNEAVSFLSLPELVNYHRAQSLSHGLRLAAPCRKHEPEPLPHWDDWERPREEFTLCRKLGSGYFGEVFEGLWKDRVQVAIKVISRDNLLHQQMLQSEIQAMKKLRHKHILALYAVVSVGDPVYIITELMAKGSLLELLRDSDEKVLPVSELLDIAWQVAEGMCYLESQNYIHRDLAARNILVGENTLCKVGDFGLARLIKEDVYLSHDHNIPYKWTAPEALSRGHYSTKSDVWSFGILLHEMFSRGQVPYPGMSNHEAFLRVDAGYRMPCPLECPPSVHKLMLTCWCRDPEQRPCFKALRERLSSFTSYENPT
Chain of Tyrosine-protein kinase ABL2 (Homo sapiens) (P42684 whole entry): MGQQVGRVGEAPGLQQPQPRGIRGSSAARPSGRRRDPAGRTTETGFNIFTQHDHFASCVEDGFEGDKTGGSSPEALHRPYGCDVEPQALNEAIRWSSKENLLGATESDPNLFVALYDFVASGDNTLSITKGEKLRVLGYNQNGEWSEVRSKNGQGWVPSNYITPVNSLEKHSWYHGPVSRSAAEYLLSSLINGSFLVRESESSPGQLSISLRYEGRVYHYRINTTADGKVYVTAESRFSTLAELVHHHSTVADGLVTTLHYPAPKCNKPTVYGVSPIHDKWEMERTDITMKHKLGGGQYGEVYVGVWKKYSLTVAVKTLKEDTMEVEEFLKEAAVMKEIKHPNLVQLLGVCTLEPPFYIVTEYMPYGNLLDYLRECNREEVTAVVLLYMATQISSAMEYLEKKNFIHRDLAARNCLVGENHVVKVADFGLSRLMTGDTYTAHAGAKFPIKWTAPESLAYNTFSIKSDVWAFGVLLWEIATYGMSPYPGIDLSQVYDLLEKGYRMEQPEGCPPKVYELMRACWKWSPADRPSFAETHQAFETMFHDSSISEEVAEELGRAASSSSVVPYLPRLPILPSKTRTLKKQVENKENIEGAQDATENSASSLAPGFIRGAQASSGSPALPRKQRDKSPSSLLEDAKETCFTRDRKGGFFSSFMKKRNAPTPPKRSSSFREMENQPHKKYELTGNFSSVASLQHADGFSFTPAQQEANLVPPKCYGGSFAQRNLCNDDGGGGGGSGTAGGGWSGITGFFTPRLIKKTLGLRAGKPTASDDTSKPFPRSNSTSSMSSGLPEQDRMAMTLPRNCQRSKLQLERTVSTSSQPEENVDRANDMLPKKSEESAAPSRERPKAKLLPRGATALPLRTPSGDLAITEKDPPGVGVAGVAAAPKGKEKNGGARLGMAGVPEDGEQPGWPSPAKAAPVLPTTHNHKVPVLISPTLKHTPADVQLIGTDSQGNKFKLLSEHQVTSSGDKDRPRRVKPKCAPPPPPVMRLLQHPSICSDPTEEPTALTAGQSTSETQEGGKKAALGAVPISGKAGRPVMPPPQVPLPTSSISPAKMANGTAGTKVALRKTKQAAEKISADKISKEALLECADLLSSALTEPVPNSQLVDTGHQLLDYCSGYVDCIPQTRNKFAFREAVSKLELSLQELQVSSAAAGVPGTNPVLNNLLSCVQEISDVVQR
Chain of ALK tyrosine kinase receptor (Homo sapiens) (Q9UM73 19-1620 limits assumed): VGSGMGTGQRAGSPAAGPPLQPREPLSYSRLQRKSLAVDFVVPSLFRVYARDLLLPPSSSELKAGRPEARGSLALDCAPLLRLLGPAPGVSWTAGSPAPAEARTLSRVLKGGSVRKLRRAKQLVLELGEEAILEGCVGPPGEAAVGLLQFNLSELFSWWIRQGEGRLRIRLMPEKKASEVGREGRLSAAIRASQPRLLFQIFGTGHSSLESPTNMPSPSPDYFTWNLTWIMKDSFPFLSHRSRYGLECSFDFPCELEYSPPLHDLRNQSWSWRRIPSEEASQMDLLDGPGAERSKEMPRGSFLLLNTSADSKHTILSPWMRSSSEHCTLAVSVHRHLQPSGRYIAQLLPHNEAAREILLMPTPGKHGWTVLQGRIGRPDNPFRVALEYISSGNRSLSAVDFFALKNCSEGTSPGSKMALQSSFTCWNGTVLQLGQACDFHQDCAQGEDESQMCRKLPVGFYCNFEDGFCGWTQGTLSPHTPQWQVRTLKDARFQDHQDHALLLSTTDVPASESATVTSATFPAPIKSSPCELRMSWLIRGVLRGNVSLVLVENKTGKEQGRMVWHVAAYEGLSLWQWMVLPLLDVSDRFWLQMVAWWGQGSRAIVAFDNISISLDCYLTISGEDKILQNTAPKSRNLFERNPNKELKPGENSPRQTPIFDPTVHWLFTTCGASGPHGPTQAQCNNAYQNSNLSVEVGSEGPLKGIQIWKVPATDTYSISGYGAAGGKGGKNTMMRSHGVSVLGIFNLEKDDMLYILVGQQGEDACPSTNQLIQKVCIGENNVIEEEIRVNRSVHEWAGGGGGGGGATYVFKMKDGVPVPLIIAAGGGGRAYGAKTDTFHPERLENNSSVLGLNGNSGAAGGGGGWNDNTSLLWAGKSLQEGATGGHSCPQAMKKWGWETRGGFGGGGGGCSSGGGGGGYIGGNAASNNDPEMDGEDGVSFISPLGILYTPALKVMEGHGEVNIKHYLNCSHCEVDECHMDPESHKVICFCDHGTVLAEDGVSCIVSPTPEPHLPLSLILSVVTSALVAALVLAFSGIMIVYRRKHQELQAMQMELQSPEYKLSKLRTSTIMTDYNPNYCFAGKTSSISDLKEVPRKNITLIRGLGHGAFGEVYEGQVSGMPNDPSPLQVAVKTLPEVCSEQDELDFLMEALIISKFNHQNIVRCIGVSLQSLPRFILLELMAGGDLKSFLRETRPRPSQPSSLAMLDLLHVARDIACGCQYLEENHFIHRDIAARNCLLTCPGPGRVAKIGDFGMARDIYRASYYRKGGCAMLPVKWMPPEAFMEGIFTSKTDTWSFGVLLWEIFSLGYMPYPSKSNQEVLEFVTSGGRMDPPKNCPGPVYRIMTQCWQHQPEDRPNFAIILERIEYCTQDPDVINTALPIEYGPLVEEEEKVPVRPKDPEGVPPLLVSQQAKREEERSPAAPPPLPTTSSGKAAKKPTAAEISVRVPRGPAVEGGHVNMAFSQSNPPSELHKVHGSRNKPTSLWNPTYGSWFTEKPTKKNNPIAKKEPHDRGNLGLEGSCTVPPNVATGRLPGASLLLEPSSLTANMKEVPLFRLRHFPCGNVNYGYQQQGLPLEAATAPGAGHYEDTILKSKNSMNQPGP

Row | SMILES | inhibition [1] | inhibition [2] | inhibition [3] | inhibition [4] | inhibition [5] | inhibition [6] | inhibition [7] | inhibition [8] | inhibition [9] | inhibition [10] | inhibition [11] | inhibition [12] | inhibition [13] | inhibition [14] | inhibition [15] | inhibition [16] | inhibition [17] | inhibition [18] | inhibition [19] | inhibition [20]
1 | c1cnn2ncc(-c3ccnc(Nc4ccc5c(c4)OCCO5)n3)c2c1 | 35.9% | 9.16% | 36% | 7.67% | 38.7% | 3.96% | 31.7% | 7.27% | 43.9% | -2.3% | 10.1% | 3.13% | 9.58% | 1.58% | 14.5% | 6.27% | 13.7% | 1.69% | 3.99% | 4.46%
2 | NCc1ccc(-c2nc(-c3ccc(Cl)c(O)c3)c(-c3ccncc3)[nH]2)cc1 | 24.2% | 12.6% | 54.6% | 6.87% | 53.1% | -0.45% | 2.22% | 9.17% | 55.8% | -4.39% | 3.04% | 0.72% | 10.4% | 12.4% | 28.9% | 13.9% | 58.7% | 1.91% | 6.57% | -0.21%
3 | COc1ccc(-c2nn3ncccc3c2-c2ccnc(Nc3ccc(Cl)c(C(F)(F)F)c3)n2)cc1 | 4.57% | 2.03% | 6.35% | 2.26% | 10.3% | 1.83% | 2.05% | 2.64% | 9.44% | -2.69% | -2.97% | 1.79% | 2.85% | 2.75% | 2.33% | 3.82% | 4.81% | 0.66% | 0.36% | -0.37%
